Assay results from the OligoGym collection.

target: PSKH2; assay: pooled miR-30 sensor sort-seq; sequence = guide strand; conditions: shRNA
Note: reference of the scale not given here.

Sequence | sensor-assay potency score (higher = more potent)
TTGTCTATAAAGTCCTTCGCCA | -0.69
TAGAAGACTGTGCAGATCCAGG | -0.858
TTGACCTTCGTGCTTGGCCCAA | -1.26
TTGGTTTTGACCTTCGTGCTTG | 0.0948
TAGTTTGTCTATAAAGTCCTTC | -0.109
TTGCCTTTCAGAATCTTCCTGT | 0.856
TACCATGTAAACTTGATCCTCA | 0.763
TTACCATGTAAACTTGATCCTC | -0.301
TTTGTGAGAATAATGTGACTTA | 0.516
AAATTTTCGACTCTTCACCTGG | 0.215

target: PSMB6; assay: as above; conditions: shRNA

Sequence | sensor-assay potency score (higher = more potent)
TATCGGTAACACATCTCCTTAA | -0.95
TAGGTAGCATCAACATAGCCAT | -0.545
TAGCCATAGATGTAGGAGCTCC | -0.837
TTGTCAGTCACTCGATTGGCGA | -1.6
AATGCTGTGGAAACCGAGCTGG | -0.331
TTCAATGCTGTGGAAACCGAGC | -0.63
GTATCGGTAACACATCTCCTTA | -1.65
TTGCAGACACTCTTCCTTGGTC | -0.171
TTAAATTTTGCATCAGTACAGG | -0.777
TCGTGAATAGGTGTCAGCTTGT | -0.101
TTGTTCTGGAGTCCGCCCCCAG | -1.38
TCAGCTTGTCAGTCACTCGATT | -0.432

target: PSMC1; assay: as above; conditions: shRNA

Sequence | sensor-assay potency score (higher = more potent)
TTTAATTCTCTCTAACTTCAGT | -0.456
TTCAGCAGTTCCAACATTGTTC | -0.616
TTGAGCAGGACCGAGCAGCCAG | -1.07
TTGTCCTTGTCATCCTTCTTGC | -0.829
TTGCCTTGATGTCAGCACCAGA | -0.927
TTTCTTGTCCTTGTCATCCTTC | 0.111
TAATTCTCTCTAACTTCAGTAA | -0.505
AACTTCAGTAATTTTAACCGGC | 0.102
TAATGGTTTCATTTGTTCCTGA | -0.172
TTGTGGTTGAGCAGGACCGAGC | -1.36
AATATCTGCATAGGTCTCCTGG | -0.497

target: PSMD14; assay: as above; conditions: shRNA

Sequence | sensor-assay potency score (higher = more potent)
AAATTTAGCAACATCTTCTGTT | 0.377
TAGCTTGGAACACTGGATCAAC | -0.999
TAGCAACATCTTCTGTTCCAGT | -0.472
TAGTCCATGAATTAATGCCTGG | -1.08
TATCTTCTTCTTCTACAGCCTT | -0.722
TTTGTCTTGGTTCATGTCCTAA | -1.03
TAACATTTTTAACAGTGCCAGG | -1.43
